The first experiment has as its system PXR:RXRa (NR concentration 270 nM, RXRa partner concentration 90 nM). The experiment is described as follows: PBM binding z-score (relative to random genomic background probes); higher = stronger binding; sequences stand for … in GC…GCGATTGACAGCGTAGAATGAAGG
In outline:
(§1)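 Antibodies against each partner of ligand-free nuclear receptor dimers (one per run) detected binding on custom Agilent 4×180K protein-binding microarrays after 1 h incubation. The double-stranded probes had 34-nt variable regions carrying direct-repeat seeds, single-nucleotide variants, half-site ablations and random human genomic background sequences. Binding z-scores, from regression-normalized fluorescence, use the random background probes as reference.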
In turn, CCTACTGGGCCAACGTCATTGATCAGTCAAAGCA came in with a PBM binding z-score of -0.583.

CCGACTCGGGCAGAAAGGTTACCATACCATCCGG came in with a PBM binding z-score of 0.674.

Consider CCTTCTGGGCCACGAAAGGTCATTGATTCAGTGA, for which the PBM binding z-score came to 5.74.

For the sequence ACTAGCAGGCCGAGGGTCACTCAAGATTAGTCCG, the PBM binding z-score was 1.71.

For the sequence CCTATTAGTTGACCATAAGGGCAACCGAAGCTCG, the PBM binding z-score was found to be 1.

Consider ACTATTAGTTGACTTACGGCAACCGATACGACGC, for which the PBM binding z-score is -0.0445.

Turning to CCGGCTAGGTCAATGGTCAGCTAAAGCAGCTCGC, the PBM binding z-score amounted to 0.817.

On to TCTAGCAGGCCAGAGGGTCGCTCAAGAGGTACGG, for which the PBM binding z-score was -0.366.

As to ACTTCCGGGTCAACGAGGTTATAGCACGCGTATA, the PBM binding z-score was 4.91.

In turn, CCGACTGAGGCATAAGGTTACCATAAGCCAGCCC yielded a PBM binding z-score of 0.286.

As for GGAACGAGGGCAAGTTGACAGCAGAGTTTGATGG, the PBM binding z-score is 0.693.

CCAGACTGGTGAGAAGGTAACTCAGCCTCGATTA: the PBM binding z-score is -0.321.

Consider CGTCCAAGGTCAGAGAGGTCAGTGGATGCCGAGT, for which the PBM binding z-score was found to be 6.17.

As to TCGGACAGGTGAAGGTAACTCAGGTACGCAGTCG, the PBM binding z-score worked out at 0.407.

The sequence GCTATTAGTTGAAAGGGCAACCGAATGATTCTCG had a PBM binding z-score of 0.708.

Sequence ACAGACAGGTGATGAAGGTGACTCAGGCTATCAT returned a PBM binding z-score of 0.114.

In turn, ACTATTAGTTGAGACGATGGCAACCGATAGGTTG returned a PBM binding z-score of -0.242.

ACACCAAGGTGATCGTGAGGTCGTTGATACTAAC came in with a PBM binding z-score of 2.98.

On to TGAATGAGGTTATAAAATCAGGGAACGTTGCAAA, for which the PBM binding z-score was 0.62.

Consider TATACAGGGTCAAAAGCCAGAGTACGAATGTCGA, for which the PBM binding z-score is 3.49.

Sequence ACTTACGGGTCACCGAGGTTATAGCACGCGTATA registered a PBM binding z-score of 5.54.

As for TCTGGTAGGTCAGTTGGTCAGCTAACGAGCTGCC, the PBM binding z-score was 0.675.

In the case of AATACAGCGTCATCGTAGGCCAGAGTACGCACAG, the PBM binding z-score is -0.367.

In turn, CGTCAAAGTTCAACTCAGGTAACGTAAAGCACGC yielded a PBM binding z-score of 5.4.

Consider ATATGTAGGTTAAGGGTGATTCAGGTTGGTTCGC, for which the PBM binding z-score came to 1.63.

Turning to CCAGACAGGTGAAAGATAACTCAGTCTGGTACGC, the PBM binding z-score is -0.0544.

TCTAGTTGATCAAAGGTCACACACTCGAAATGCG: the PBM binding z-score came out at 5.73.

TCTCGGAGGACAGGAAGGTCAGAGCTTTCCAGAG yielded a PBM binding z-score of 1.36.

Take CTCTAAAGGTCGGTTGAGGTGAGTATACGGATAA: the PBM binding z-score worked out at 3.48.

As to CGTCCAAGGTCAGAGAGGTTAGTGAATGCCGAGT, the PBM binding z-score was 3.93.

Turning to CCGACTGCGGCAAGGTTACCATAACGCACAGCCA, the PBM binding z-score was 0.562.

On to CCTAGCAGGACAATCTGGGTCACTCAAGGCTTGA, for which the PBM binding z-score came out at 0.609.

Consider AGGCAAAGTTCACTAGGTAACGTAAGATTCAGCT, for which the PBM binding z-score stood at 4.02.

The sequence CTCGAAAGGACGGTTGAGGTGAGTATACGGATAA showed a PBM binding z-score of 0.0192.

In the case of CGAACGAGGGCATGAGTCGATAGCAAATGCCGAT, the PBM binding z-score is 0.0627.

CCTACTTGGCCAAAAAGGTCATTGATGCCGATAA: the PBM binding z-score was determined as 4.93.

CCTACTGGGCCATCAGGTCATTAATATCAACGTT came in with a PBM binding z-score of 1.25.

Turning to TCTAGTTGGTCAGGGAGGTCACACACGACGGGTA, the PBM binding z-score is 4.14.

In turn, GCTAGCAGGCCAATTGGGTCACTCAATGACGGGC had a PBM binding z-score of 0.184.

The next experiment deals with PXR homodimer (NR concentration 270 nM). The description is as above. Put shortly: as §1
With CCTACTGGGCCAACGTCATTGATCAGTCAAAGCA, the PBM binding z-score was -0.509.

CCGACTCGGGCAGAAAGGTTACCATACCATCCGG displayed a PBM binding z-score of -0.293.

CCTTCTGGGCCACGAAAGGTCATTGATTCAGTGA had a PBM binding z-score of 1.61.

The sequence ACTAGCAGGCCGAGGGTCACTCAAGATTAGTCCG gave a PBM binding z-score of -0.0802.

For the sequence CCTATTAGTTGACCATAAGGGCAACCGAAGCTCG, the PBM binding z-score is 0.754.

ACTATTAGTTGACTTACGGCAACCGATACGACGC had a PBM binding z-score of -0.0464.

Sequence CCGGCTAGGTCAATGGTCAGCTAAAGCAGCTCGC returned a PBM binding z-score of -0.491.

TCTAGCAGGCCAGAGGGTCGCTCAAGAGGTACGG returned a PBM binding z-score of -0.896.

Consider ACTTCCGGGTCAACGAGGTTATAGCACGCGTATA, for which the PBM binding z-score was 6.49.

Regarding CCGACTGAGGCATAAGGTTACCATAAGCCAGCCC, the PBM binding z-score is -0.308.

Regarding GGAACGAGGGCAAGTTGACAGCAGAGTTTGATGG, the PBM binding z-score worked out at 0.641.

For the sequence CCAGACTGGTGAGAAGGTAACTCAGCCTCGATTA, the PBM binding z-score is -0.553.

With CGTCCAAGGTCAGAGAGGTCAGTGGATGCCGAGT, the PBM binding z-score was found to be 11.7.

For the sequence TCGGACAGGTGAAGGTAACTCAGGTACGCAGTCG, the PBM binding z-score turned out to be 0.228.

The sequence GCTATTAGTTGAAAGGGCAACCGAATGATTCTCG had a PBM binding z-score of 0.108.

Sequence ACAGACAGGTGATGAAGGTGACTCAGGCTATCAT displayed a PBM binding z-score of 0.191.

ACTATTAGTTGAGACGATGGCAACCGATAGGTTG came in with a PBM binding z-score of -0.102.

In the case of ACACCAAGGTGATCGTGAGGTCGTTGATACTAAC, the PBM binding z-score worked out at 1.07.

TGAATGAGGTTATAAAATCAGGGAACGTTGCAAA yielded a PBM binding z-score of -0.104.

In the case of TATACAGGGTCAAAAGCCAGAGTACGAATGTCGA, the PBM binding z-score is 0.526.

On to ACTTACGGGTCACCGAGGTTATAGCACGCGTATA, for which the PBM binding z-score came to 3.25.

For TCTGGTAGGTCAGTTGGTCAGCTAACGAGCTGCC, the PBM binding z-score is -0.287.

As for AATACAGCGTCATCGTAGGCCAGAGTACGCACAG, the PBM binding z-score is -0.167.

Sequence CGTCAAAGTTCAACTCAGGTAACGTAAAGCACGC returned a PBM binding z-score of 3.74.

Sequence ATATGTAGGTTAAGGGTGATTCAGGTTGGTTCGC showed a PBM binding z-score of 1.19.

The sequence CCAGACAGGTGAAAGATAACTCAGTCTGGTACGC showed a PBM binding z-score of 0.127.

The sequence TCTAGTTGATCAAAGGTCACACACTCGAAATGCG had a PBM binding z-score of 2.14.

The sequence TCTCGGAGGACAGGAAGGTCAGAGCTTTCCAGAG returned a PBM binding z-score of -0.0214.

CTCTAAAGGTCGGTTGAGGTGAGTATACGGATAA registered a PBM binding z-score of 0.187.

Sequence CGTCCAAGGTCAGAGAGGTTAGTGAATGCCGAGT displayed a PBM binding z-score of 4.8.

On to CCGACTGCGGCAAGGTTACCATAACGCACAGCCA, for which the PBM binding z-score was 0.00644.

CCTAGCAGGACAATCTGGGTCACTCAAGGCTTGA displayed a PBM binding z-score of -0.664.

Take AGGCAAAGTTCACTAGGTAACGTAAGATTCAGCT: the PBM binding z-score amounted to 2.73.

The sequence CTCGAAAGGACGGTTGAGGTGAGTATACGGATAA returned a PBM binding z-score of 0.134.

With CGAACGAGGGCATGAGTCGATAGCAAATGCCGAT, the PBM binding z-score is -0.737.

With CCTACTTGGCCAAAAAGGTCATTGATGCCGATAA, the PBM binding z-score came to 2.68.

Take CCTACTGGGCCATCAGGTCATTAATATCAACGTT: the PBM binding z-score turned out to be 0.741.

Consider TCTAGTTGGTCAGGGAGGTCACACACGACGGGTA, for which the PBM binding z-score turned out to be 1.55.

Take GCTAGCAGGCCAATTGGGTCACTCAATGACGGGC: the PBM binding z-score is -0.704.

These data come from the supplement of paper PMC6555819.
